Assay [1] can be described thus: qHTS assay to identify small molecule antagonists of the sonic hedgehog signaling (Shh) pathway (AID 1259369; calls by dose curve; note: nearly all actives have a fitted effect of over 45% in size). The procedure, abridged:
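NIH/3T3-derived Gli1-Luc reporter cells plated 4 h, dosed with compound, then stimulated with conditioned medium for 24 h at 37 C. Firefly luciferase luminescence read after 30 min with detection reagent at room temperature.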
On the technique in general: In qHTS, concentration-response curves come from the screen itself.

Assay [2] concerns the target Estrogen receptor beta (Homo sapiens) (UniProt Q92731). Kind of assay: qHTS assay to identify small molecule agonists of the estrogen receptor beta (ER-beta) signaling pathway (AID 1259377; active = well fitted activation curve with a large enough effect in the signal ratio in the repeat runs, not every such curve was filed as active; the % refers to the signal ratio). The procedure, abridged: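 In HEK293T cells bearing a UAS-beta-lactamase reporter under ER-beta control, DMSO-delivered compounds were incubated for 16 hr at 37C. Activity was detected as fluorescence 2 hours after LiveBLAzer B/G FRET substrate addition.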

Assay [3] has the same target. The assay can be described thus: qHTS assay to identify small molecule antagonists of the estrogen receptor beta (ER-beta) signaling pathway (AID 1259378; active = well fitted inhibition curve with a large enough effect in the signal ratio in the repeat runs, not every such curve was filed as active; the % refers to the signal ratio). An outline of the steps: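 ER-beta-UAS-bla HEK293T (GripTite) cells in 2% charcoal-stripped FBS medium were preincubated 6 hr at 37C, dosed with compound, then stimulated with 1 nM E2 (final) for 16 hr; beta-lactamase reporter read by B/G FRET fluorescence after 2 hr substrate loading.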

The nature of assay [4]: qHTS assay to identify small molecule agonists of the androgen receptor (AR) signaling pathway in the presence of an antagonist - cell viability counter screen (AID 1259379).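 Note: MDA-kb2 human breast cancer cells carrying an MMTV luciferase reporter; series mostly up to about 92 µM; nearly all actives have a fitted effect of over 25% in size.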 The procedure, abridged: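 MDA-kb2 cells (MMTV-luciferase, AR/GR), 3,000/well, 5 h attachment, then 3.0 µM nilutamide (final) and compounds at 15 concentrations. Viability by CellTiter-Fluor fluorescence after 16 h at 37 °C, 0% CO2, in the reporter wells.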

The nature of assay [5]: qHTS assay to identify small molecule agonists of the estrogen receptor beta (ER-beta) signaling pathway - cell viability counter screen (AID 1259380). Note: nearly all actives have a fitted effect of over 30% in size. An outline of the steps: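 ER-beta-UAS-bla HEK293T cells in medium with 2% charcoal-stripped FBS, pre-incubated 6 hr, then treated 16 hr at 37C. Cytotoxicity read in the same wells by CellTiter-Glo luminescence after 30 min at room temperature.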

Assay [6] in a line: qHTS assay to identify small molecule antagonists of the estrogen receptor beta (ER-beta) signaling pathway - cell viability counter screen (AID 1259382). Note: series mostly up to about 92 µM; nearly all actives have a fitted effect of over 55% in size. An outline of the steps:
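ER-beta-UAS-bla HEK293T cells in 2% charcoal-stripped FBS medium, treated with compound plus 1 nM 17-beta-estradiol for 16 h at 37C. Viability read by CellTiter-Glo luminescence after 30 min at room temperature in the same wells.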

For assay [7], the target named is Estrogen receptor (Homo sapiens) (UniProt P03372). Kind of assay: qHTS assay to identify small molecule agonists of the estrogen receptor alpha (ER-alpha) signaling pathway in the presence of an antagonist (AID 1259383; calls by dose curve; note: nearly all actives have a fitted effect of over 15% in size; note: potency is the fitted concentration of half-maximal effect; for activation: top concentration of the series differs between compounds). The procedure, abridged:
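VM7Luc4E2 cells express endogenous full-length ER-alpha with an ERE-luciferase reporter and were hormone-deprived for 5 days. Compounds at 15 concentrations were added with 10.0nM ICI-182,780 for 22hr at 37C. Luminescence was read with ONE-Glo.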

Assay [8] is described as follows: qHTS assay to identify small molecule agonists or antagonists of the thyroid stimulating hormone receptor (TSHR) signaling pathway - wild type cell line counter screen (AID 1259384; calls by dose curve). An outline of the steps:
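Wild-type HEK293 cells were plated 18 h at 37 C/5% CO2, pin-dosed with compound plus Ro20-1724 medium, held 30 min at room temperature, then given cAMP-d2 and anti-cAMP-cryptate; fluorescence was read after 1 h. Fifteen concentrations, triplicate.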

The target of assay [9] is Thyrotropin receptor (Homo sapiens) (UniProt P16473). Kind of assay: qHTS assay to identify small molecule antagonists of the thyroid stimulating hormone receptor (TSHR) signaling pathway (AID 1259385; calls by dose curve; note: nearly all actives have a fitted effect of over 20% in size). The procedure, abridged:
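TSHR-HEK293 cells were plated and held 18 h at 37C/5% CO2, then given compound plus Ro20-1724 and stimulated with TSH at 1.5 ng/mL final. After 30 min at room temperature, cAMP was detected with cAMP-d2/anti-cAMP-cryptate (1 h) by fluorescence.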

The nature of assay [10]: qHTS assay to identify small molecule agonists of the estrogen receptor alpha (ER-alpha) signaling pathway in the presence of an antagonist - cell viability counter screen (AID 1259386).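 Note: series mostly up to about 92 µM; cells exposed to compounds for 22 h at 37 °C before the viability read; nearly all actives have a fitted effect of over 30% in size.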 The procedure, abridged: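 Cell viability in VM7Luc4E2 cells (endogenous full-length ER-alpha) measured by CellTiter-Fluor fluorescence in the same wells as the luciferase screen. Cells pre-cultured 5 days in charcoal-stripped serum, then treated 22 h with compounds at 15 concentrations plus 10.0nM ICI-182,780.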

The target of assay [11] is Progesterone receptor (Homo sapiens) (UniProt P06401). Kind of assay: qHTS assay to identify small molecule agonists of the progesterone receptor (PR) signaling pathway (AID 1346784; calls by dose curve; note: nearly all actives have a fitted effect of over 30% in size). The procedure, abridged: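 Using charcoal-stripped serum (2%) to limit endogenous steroids, PR-UAS-bla HEK 293T cells received compounds for 16 hr at 37C after 6 hr plating; beta-lactamase FRET fluorescence was recorded following 2 hr substrate loading at room temperature.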

Assay [12] shares this target. Kind of assay: qHTS assay to identify small molecule antagonists of the progesterone receptor (PR) signaling pathway (AID 1346795; active = well fitted inhibition curve with a large enough effect in the signal ratio in the repeat runs, not every such curve was filed as active; the % refers to the signal ratio; note: potency is the fitted concentration of half-maximal effect). An outline of the steps:
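Inhibition of R5020-induced (1 nM final) beta-lactamase reporter signal in PR-UAS-bla HEK293T cells was scored by FRET fluorescence after overnight (16 hr) compound treatment.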

A short description of assay [13]: qHTS assay to identify small molecule antagonists of the progesterone receptor (PR) signaling pathway - cell viability counter screen (AID 1346798). Note: series mostly up to about 92 µM; nearly all actives have a fitted effect of over 50% in size. An outline of the steps:
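ATP content as viability readout: CellTiter-Glo luminescence, 30 min room temperature, in PR-UAS-bla HEK293T cells after 16 hr compound/R5020 treatment at 37C and 5% CO2.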

Assay [14] in a line: qHTS assay to identify small molecule agonists of the progesterone receptor (PR) signaling pathway - cell viability counter screen (AID 1346799; calls by dose curve; note: nearly all actives have a fitted effect of over 45% in size). The procedure, abridged:
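Cytotoxicity in PR-bla HEK293T cells: 16 h compound, 37C; CellTiter-Glo added post-FRET read; luminescence after 30 min RT.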

Assay [15] is described as follows: qHTS assay to identify small molecule antagonists of the TGF-beta/Smad signaling pathway - cell viability counter screen (AID 1346824). Note: nearly all actives have a fitted effect of over 50% in size. The procedure, abridged: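 SBE-bla HEK 293T cells were plated overnight at 37 C, then given compounds in DMSO plus TGF-beta1 (added as 0.25 ng/mL solution) for 5 hr. After the bla read, CellTiter-Glo was added to the same wells and luminescence read after 30 min at room temperature.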

A short description of assay [16]: qHTS assay to identify small molecule agonists of the TGF-beta/Smad signaling pathway - cell viability counter screen (AID 1346829). Note: top concentration of the series differs between compounds; nearly all actives have a fitted effect of over 45% in size. An outline of the steps:
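Compound-treated SBE-bla HEK 293T cells (5 hr, 37 C) were assessed for viability with CellTiter-Glo in parallel with the reporter read.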

Assay [17] can be described thus: qHTS assay to identify small molecule agonists of the TGF-beta/Smad signaling pathway (AID 1346859; active = well fitted activation curve with a large enough effect in the signal ratio in the repeat runs, not every such curve was filed as active; the % refers to the signal ratio; note: series mostly up to about 77 µM). An outline of the steps: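 Stable Smad binding element-beta-lactamase HEK 293T cells; 5 hr compound exposure at 37 C under 5% CO2; 2 hr room-temperature substrate step; fluorescence excited at 405 nm, collected at 460 nm and 530 nm.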
Assay [18] deals with Thyrotropin-releasing hormone receptor (Homo sapiens) (UniProt P34981). Kind of assay: qHTS assay to identify small molecule antagonists of the thyrotropin-releasing hormone receptor (TRHR) signaling pathway (AID 1346877; active = well fitted inhibition curve with a large enough effect in the repeat runs, not every such curve was filed as active; note: series mostly up to about 51 µM). The procedure, abridged:
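TRHR-expressing HEK293 cells loaded with calcium dye for 2 h at 37 C; compounds pre-incubated 5 min at room temperature before TRH challenge at 1 nM final. Intracellular calcium fluorescence read kinetically for 3 min; 15 concentrations in triplicate.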

Assay [19] has the same target. The assay can be described thus: qHTS assay to identify small molecule agonists of the thyrotropin-releasing hormone receptor (TRHR) signaling pathway (AID 1346891; calls by dose curve; note: series mostly up to about 58 µM). The procedure, abridged:
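In 1536-format, 1500 TRHR-Hek293 cells per well grew 18 h, took up calcium dye for 2 h at 37 °C, received compound, and were read kinetically; 15-point titrations, triplicates.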

Assay [20] deals with Androgen receptor (Homo sapiens) (UniProt P10275). Kind of assay: qHTS assay to identify small molecule agonists of the androgen receptor (AR) signaling pathway in the presence of an antagonist (AID 1259381; calls by dose curve; note: nearly all actives have a fitted effect of over 15% in size). An outline of the steps: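 MDA-kb2 cells carrying MMTV-luciferase (AR/GR responsive), 3,000 cells/well, co-treated with 3.0 uM nilutamide final. Compounds at 15 concentrations, 16 hr at 37C without CO2. Luciferase luminescence read after 30 min with ONE-Glo.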

Records with an inconclusive call do not appear. Where a structure was tested more than once in an assay, its records may differ in their call. Calls of active or inactive are those of the source. Unless noted, calls come from the whole dose curve; as a rule, active = well fitted curve in the direction sought with a large enough effect in the repeat runs; inconclusive = weak or mixed curves; inactive = no such curve, though single readings can be large; an effect the other way counts as inactive or inconclusive.

Chain of Progesterone receptor (Homo sapiens) (P06401 whole entry, looked up): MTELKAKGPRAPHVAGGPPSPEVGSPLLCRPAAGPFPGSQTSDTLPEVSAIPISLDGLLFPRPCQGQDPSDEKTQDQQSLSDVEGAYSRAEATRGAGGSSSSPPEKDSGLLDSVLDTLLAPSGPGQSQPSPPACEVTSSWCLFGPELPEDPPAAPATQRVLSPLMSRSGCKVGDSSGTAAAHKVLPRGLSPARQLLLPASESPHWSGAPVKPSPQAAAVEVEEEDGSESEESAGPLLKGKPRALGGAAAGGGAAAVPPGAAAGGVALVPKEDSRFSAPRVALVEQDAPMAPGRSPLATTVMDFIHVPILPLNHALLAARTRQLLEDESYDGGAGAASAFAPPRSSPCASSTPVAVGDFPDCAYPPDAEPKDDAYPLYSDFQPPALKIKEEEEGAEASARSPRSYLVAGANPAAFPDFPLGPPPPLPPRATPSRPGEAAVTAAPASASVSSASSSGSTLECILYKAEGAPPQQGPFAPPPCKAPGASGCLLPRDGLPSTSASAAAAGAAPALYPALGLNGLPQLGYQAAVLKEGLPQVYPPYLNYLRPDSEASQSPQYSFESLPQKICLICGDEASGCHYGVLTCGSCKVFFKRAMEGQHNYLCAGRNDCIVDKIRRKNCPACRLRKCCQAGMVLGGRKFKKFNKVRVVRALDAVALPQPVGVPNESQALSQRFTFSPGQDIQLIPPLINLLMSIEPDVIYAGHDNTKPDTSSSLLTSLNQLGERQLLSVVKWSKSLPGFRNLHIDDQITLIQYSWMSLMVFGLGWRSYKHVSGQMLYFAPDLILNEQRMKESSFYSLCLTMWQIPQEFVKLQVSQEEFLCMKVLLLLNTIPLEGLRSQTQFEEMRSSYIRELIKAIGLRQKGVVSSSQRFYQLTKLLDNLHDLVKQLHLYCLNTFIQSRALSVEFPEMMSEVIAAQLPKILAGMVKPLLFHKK
Chain of Estrogen receptor beta (Homo sapiens) (Q92731 whole entry, looked up): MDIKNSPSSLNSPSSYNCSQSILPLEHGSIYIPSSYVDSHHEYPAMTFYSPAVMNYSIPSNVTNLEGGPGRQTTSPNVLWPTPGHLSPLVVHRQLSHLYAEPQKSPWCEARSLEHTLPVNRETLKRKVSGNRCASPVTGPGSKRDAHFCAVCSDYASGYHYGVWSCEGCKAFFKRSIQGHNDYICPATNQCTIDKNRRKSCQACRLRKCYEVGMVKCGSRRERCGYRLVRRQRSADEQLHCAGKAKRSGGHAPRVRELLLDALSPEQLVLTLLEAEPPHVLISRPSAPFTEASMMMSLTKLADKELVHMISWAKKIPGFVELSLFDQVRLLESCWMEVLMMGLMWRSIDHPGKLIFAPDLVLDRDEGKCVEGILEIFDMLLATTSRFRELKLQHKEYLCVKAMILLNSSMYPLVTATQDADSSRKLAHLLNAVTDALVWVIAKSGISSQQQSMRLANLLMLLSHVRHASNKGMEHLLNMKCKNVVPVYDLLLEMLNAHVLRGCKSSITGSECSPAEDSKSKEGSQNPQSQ
Chain of Thyrotropin receptor (Homo sapiens) (P16473 whole entry, looked up): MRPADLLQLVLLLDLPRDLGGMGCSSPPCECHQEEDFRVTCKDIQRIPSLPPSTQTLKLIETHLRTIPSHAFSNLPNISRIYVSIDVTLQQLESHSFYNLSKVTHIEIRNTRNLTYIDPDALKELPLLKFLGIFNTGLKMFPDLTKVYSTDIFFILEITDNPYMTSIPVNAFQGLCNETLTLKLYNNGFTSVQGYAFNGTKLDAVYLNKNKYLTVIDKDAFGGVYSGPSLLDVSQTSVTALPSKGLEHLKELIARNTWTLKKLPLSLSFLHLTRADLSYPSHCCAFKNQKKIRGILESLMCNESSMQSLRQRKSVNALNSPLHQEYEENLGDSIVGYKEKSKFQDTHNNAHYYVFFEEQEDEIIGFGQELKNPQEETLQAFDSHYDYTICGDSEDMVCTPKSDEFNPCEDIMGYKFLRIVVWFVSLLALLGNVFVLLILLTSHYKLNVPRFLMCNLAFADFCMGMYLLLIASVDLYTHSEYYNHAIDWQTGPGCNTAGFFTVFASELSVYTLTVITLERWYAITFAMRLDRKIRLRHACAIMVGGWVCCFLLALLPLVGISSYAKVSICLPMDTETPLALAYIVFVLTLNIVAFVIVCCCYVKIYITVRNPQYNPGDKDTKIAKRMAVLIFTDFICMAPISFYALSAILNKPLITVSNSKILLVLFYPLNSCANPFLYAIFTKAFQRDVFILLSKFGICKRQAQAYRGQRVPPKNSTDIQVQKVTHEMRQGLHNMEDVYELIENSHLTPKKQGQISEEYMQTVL
Chain of Estrogen receptor (Homo sapiens) (P03372 whole entry, looked up): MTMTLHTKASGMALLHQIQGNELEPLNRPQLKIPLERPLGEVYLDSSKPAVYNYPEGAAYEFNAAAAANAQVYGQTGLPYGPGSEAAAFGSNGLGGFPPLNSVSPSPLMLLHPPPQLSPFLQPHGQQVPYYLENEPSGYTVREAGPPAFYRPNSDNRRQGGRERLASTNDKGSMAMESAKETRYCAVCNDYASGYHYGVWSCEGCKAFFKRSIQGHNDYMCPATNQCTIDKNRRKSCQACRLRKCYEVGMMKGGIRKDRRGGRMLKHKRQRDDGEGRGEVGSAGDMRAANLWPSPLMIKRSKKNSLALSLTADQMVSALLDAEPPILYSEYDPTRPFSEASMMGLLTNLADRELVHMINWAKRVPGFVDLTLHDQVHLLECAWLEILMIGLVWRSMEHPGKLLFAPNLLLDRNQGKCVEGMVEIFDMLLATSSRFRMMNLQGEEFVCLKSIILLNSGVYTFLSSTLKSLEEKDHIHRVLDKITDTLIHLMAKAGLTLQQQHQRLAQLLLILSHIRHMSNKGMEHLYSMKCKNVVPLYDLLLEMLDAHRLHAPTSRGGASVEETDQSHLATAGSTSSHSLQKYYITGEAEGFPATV
Chain of Thyrotropin-releasing hormone receptor (Homo sapiens) (P34981 whole entry, looked up): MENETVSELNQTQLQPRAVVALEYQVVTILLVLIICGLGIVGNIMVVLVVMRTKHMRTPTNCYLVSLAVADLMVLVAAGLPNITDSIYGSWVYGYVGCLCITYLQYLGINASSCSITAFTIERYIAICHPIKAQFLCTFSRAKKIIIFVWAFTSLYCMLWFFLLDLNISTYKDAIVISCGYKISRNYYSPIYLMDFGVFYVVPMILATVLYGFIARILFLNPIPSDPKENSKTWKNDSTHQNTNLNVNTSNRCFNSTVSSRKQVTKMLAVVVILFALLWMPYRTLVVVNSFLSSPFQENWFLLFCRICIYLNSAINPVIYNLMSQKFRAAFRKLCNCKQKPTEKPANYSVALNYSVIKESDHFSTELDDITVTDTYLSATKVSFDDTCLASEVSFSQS
Chain of Androgen receptor (Homo sapiens) (P10275 whole entry, looked up): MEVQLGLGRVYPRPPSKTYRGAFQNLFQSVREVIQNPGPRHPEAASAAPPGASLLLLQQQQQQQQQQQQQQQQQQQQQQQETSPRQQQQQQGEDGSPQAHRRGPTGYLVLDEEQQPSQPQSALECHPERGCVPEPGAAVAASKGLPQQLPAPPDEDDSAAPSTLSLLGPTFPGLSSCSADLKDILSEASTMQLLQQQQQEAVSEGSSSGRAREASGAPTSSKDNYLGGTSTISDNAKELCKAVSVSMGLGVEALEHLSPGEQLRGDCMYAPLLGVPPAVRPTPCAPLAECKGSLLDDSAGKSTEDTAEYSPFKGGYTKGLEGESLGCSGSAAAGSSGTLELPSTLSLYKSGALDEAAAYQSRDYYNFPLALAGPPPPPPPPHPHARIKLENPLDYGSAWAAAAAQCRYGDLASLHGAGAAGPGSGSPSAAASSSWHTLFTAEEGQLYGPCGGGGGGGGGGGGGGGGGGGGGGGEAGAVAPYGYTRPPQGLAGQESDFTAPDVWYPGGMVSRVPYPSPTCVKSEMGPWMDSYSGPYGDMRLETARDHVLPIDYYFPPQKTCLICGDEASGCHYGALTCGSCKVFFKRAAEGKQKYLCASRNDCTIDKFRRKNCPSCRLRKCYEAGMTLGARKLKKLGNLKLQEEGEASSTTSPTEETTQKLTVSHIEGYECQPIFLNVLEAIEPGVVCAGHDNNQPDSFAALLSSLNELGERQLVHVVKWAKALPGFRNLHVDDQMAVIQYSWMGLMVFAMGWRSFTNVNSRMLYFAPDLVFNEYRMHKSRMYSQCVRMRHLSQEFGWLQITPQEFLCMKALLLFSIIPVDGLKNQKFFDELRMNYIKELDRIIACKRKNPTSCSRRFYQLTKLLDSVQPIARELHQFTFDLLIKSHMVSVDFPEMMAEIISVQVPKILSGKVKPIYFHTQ

In the case of `Cc1ccc([N+](=O)[O-])cc1N`, the Potency entry in assay [1], in assay [2], in assay [3], in assay [4], in [5] and in assay [6] was “inactive” in each case. The Potency result in [7], in assay [8], in [9], in assay [10], in [11] and in assay [12] was “inactive” throughout. Also, the Potency entry in assay [13], in [14], in [15], in assay [16], in assay [17] and in assay [18] was “inactive” in each case. Further, the compound was called inactive in assay [19].
`CCCCC(=O)O`: the Potency entry in [1], in assay [2], in assay [3], in assay [4], in assay [5] and in assay [6] was “inactive” each time. In addition, the Potency result in assay [7], in [8], in assay [9], in [10], in assay [11] and in [12] was “inactive” in each case. Also, the Potency entry in assay [13], in assay [14], in assay [15], in assay [16], in assay [17] and in [18] was “inactive” each time. Also, the result in [19] was inactive.
`O=C1C(N(CO)C(=O)NCO)N(CO)C(=O)N1CO` (stereo unspecified): the Potency result in [1], in assay [2], in assay [3], in [4], in assay [5] and in assay [6] was “inactive” throughout. The Potency entry in [7], in assay [9], in [10], in assay [11], in assay [12] and in assay [13] was “inactive” in each case. Further, the Potency entry in assay [14], in assay [15], in [16], in assay [17] and in [18] was “inactive” throughout. Besides, the outcome in assay [19] was inactive.
Regarding `O=[N+]([O-])c1ccccc1C(F)(F)F`, the Potency result in [1], in [2], in [3], in assay [4], in [5] and in assay [6] was “inactive” each time. In addition, the Potency entry in assay [9], in assay [10], in assay [11], in assay [12], in assay [13] and in [14] was “inactive” each time. In addition, the Potency result in [15], in assay [16], in assay [17] and in assay [18] was “inactive” in each case. Also, the result in assay [20] and in assay [19] was inactive. Besides, the Potency in assay [7] is 59.8 µM (active) and inactive.
`CC(C)c1ccc(C(C)C)cc1`: the Potency result in assay [1], in assay [2], in assay [3], in assay [4], in assay [5] and in assay [6] was “inactive” throughout. The Potency result in [7], in [9], in [10], in assay [11], in [12] and in assay [13] was “inactive” throughout. Besides, the Potency entry in assay [14], in assay [15], in assay [16], in assay [17] and in assay [18] was “inactive” in each case. In assay [19], the compound was called inactive.
Regarding `O=C1CCCCCCCCCCC1`, the Potency result in assay [1], in [2], in [3], in assay [4], in assay [5] and in assay [6] was “inactive” each time. The Potency result in [7], in [8], in assay [9], in assay [10], in [11] and in assay [12] was “inactive” throughout. Also, the Potency entry in assay [13], in [14], in [15], in assay [16] and in assay [17] was “inactive” throughout.
Turning to `COc1c2ccoc2cc2oc(=O)ccc12`, the Potency entry in assay [1], in assay [2], in [3], in [4], in assay [5] and in assay [6] was “inactive” in each case. Also, the Potency entry in assay [7], in [8], in assay [9], in assay [10], in [11] and in assay [13] was “inactive” throughout. Further, the Potency result in assay [14], in [15], in assay [16], in assay [17] and in [18] was “inactive” each time. Besides, the Potency in assay [12] is 15.7 µM (active). In addition, in assay [19], the result was inactive.
As to `CCCCCCCCO`, the Potency result in assay [1], in assay [2], in assay [3], in [4], in assay [5] and in assay [6] was “inactive” each time. In addition, the Potency entry in [7], in assay [8], in [9], in assay [10], in assay [11] and in assay [12] was “inactive” each time. In addition, the Potency entry in assay [13], in assay [14], in assay [15], in assay [16] and in assay [17] was “inactive” throughout.

(Values after PubChem BioAssay (Tox21).)
